# Source: PubChem
# Compounds with a hit are over-represented: about 1.4% of the library has one in this group of screens.
# A3G deaminase – inhibitors of human APOBEC3G DNA deaminase. Q9HC16. recombinant A3G, ssDNA deamination FAM/TAMRA fluorescence. inhibition, % at 20 µM. 330,000 tested, 0.28% active. AID 493012;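 active means inhibition of at least 40% at 20 µM, with no more than 30% in the related APOBEC3A deaminase screen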;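 further: plate controls were DMSO wells with A3G for no effect and wells lacking A3G enzyme for full effect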
# GC-B act – GC-B (human) receptor activation; HEK293-GC-B cells, CNP EC30, cGMP TR-FRET; 0% at EC30 CNP, 100% saturating CNP; activation, % at 10 µM; 370,000 tested, 0.11% active;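 active means activation at 10 µM reaching about 35% in either raw or pattern-adjusted values, limit read from the data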
# APOBEC3A inh – inhibitors of human APOBEC3A DNA deaminase; recombinant A3A, FAM/TAMRA ssDNA deamination fluorescence; inhibition, % at 20 µM; P31941; 330,000 tested, 0.41% active;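 active means at least 40% inhibition at 20 µM here, with at most 30% in a related deaminase screen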;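 further: plate controls were A3A with DMSO for no effect and wells lacking A3A enzyme for full effect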
# GC-A act – GC-A (human) enzyme activation; P16066; HEK293 GC-A cells, cGMP TR-FRET, EC30 ANP; 0% at EC30 ANP, 100% saturating ANP; activation, % at 10 µM; 370,000 tested, 0.14% active; in the data active means activation above about 40%
# FAS TE block – inhibitors of human fatty acid synthase thioesterase domain; P49327; recombinant FAS-TE, OMFH fluorogenic substrate, fluorescence endpoint; inhibition, % at 15 µM; 360,000 tested, 0.67% active;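 active means compounds whose normalised, plate-corrected inhibition of enzyme fluorescence in the single-dose primary screen is 50% or more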;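 further: 0% = DMSO with enzyme and 100% = substrate without enzyme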
# APOBEC3A confirm – APOBEC3A (human) deaminase inhibition, confirmed | inhibition, % at 20 µM | recombinant A3A, ssDNA deaminase UDG fluorescence assay | shares compounds with APOBEC3A inh | 1,400 tested, 63% active;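 active means inhibition reaching a set limit, 80% of the first screen's cutoff, at 20 µM in any replicate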;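 further: plate controls were DMSO wells with A3A for no effect and wells lacking A3A enzyme for full effect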
# UDG ctr A3A – counter-screen for APOBEC3A inhibitors: UDG | shares compounds with APOBEC3A inh | UDG counterscreen, FAM/TAMRA uracil oligo fluorescence | inhibition, % at 20 µM | 1,000 tested, under 10 active | AID 504714; call rule not given here
# * hit, by the source's call; · = not tested or not shown.
SMILES,A3G deaminase,GC-B act,APOBEC3A inh,GC-A act,FAS TE block,APOBEC3A confirm,UDG ctr A3A
COC(=O)c1ccccc1NC(=O)c1noc2c1CCC2,22.6,-4.2,59.3*,1.2,11.7,46.7*,·
COc1cccc2sc(Nc3nc(-c4cc5ccccc5oc4=O)cs3)nc12,·,0.0,·,5.1,3.1,·,·
CO[C@@]1(NC(=O)C2SC(=C(C(N)=O)C(=O)O)S2)C(=O)N2C(C(=O)O)=C(CSc3nnnn3C)CS[C@@H]21 (stereo partly drawn),2.6,2.1,49.5*,3.6,0.1,43.1*,-0.3
C#CCOCCOCCOCCNc1nc(N2CCN(C(=O)[C@H]([C@@H](C)CC)n3cc(CCCCN)nn3)CC2)nc(N2CCN(C(=O)[C@H](Cc3ccc(O)cc3)n3cc(CCO)nn3)CC2)n1,·,-0.5,·,1.4,·,·,·
COc1ccc(-c2nnc(SCC(=O)NC(=O)Cc3ccccc3)n2C)cc1,10.0,-5.5,42.9*,-1.2,-7.7,20.8,·
O=C1[C@H]2[C@@H](c3ccc(F)cc3)N3C(=O)N(c4cccc(Br)c4)C(=O)[C@@]3(Cc3ccc(Cl)cc3)[C@H]2C(=O)N1C1CCCCC1,-4.6,-6.6,-5.8,-8.9,34.9,·,·
COc1ccc([N+](=O)[O-])cc1/C=N/NC(=O)Cc1ccccc1,0.7,11.9,1.1,17.8,28.5,·,·
CCn1c(C)nc2cc(S(=O)(=O)Nc3ccc(C)cc3)ccc21,17.0,0.4,66.2*,-2.6,-1.9,55.3*,1.9
CC(C)CN(C(=O)CC(C)c1ccccc1)c1c(N)n(Cc2ccccc2)c(=O)[nH]c1=O (stereo not drawn),20.2,-2.7,70.4*,-2.6,-4.4,11.3,·
O=C(c1cccc(Oc2ccccc2)c1)N1CCC(Oc2cccnc2)CC1,·,-3.4,·,4.5,·,·,·
CC(=O)OC1C2CCC1C([N+]1(C)CCCCC1)CC2 (stereo not drawn),8.2,6.4,72.8*,4.2,-6.1,72.9*,-1.3
O=C1NC(=S)SC1=C1CCCC1,21.1,2.9,62.4*,-3.3,-7.2,58.1*,-2.7
COc1cc(/C=C(/C#N)C(=O)NCCCc2ccccc2)ccc1OCC(=O)O,11.0,-2.3,40.4*,2.4,-5.1,67.3*,0.8
CCN(CC)CCNC(=O)c1ccc(NC(=O)C2CCN(c3ncnc4sc(C)c(C)c34)CC2)cc1,16.3,-1.6,44.3*,-1.2,-3.7,57.1*,·
Cc1ccc(-c2nnc(SCC(=O)c3ccc(O)c(O)c3)n2-c2ccc(Cl)cc2)cc1,·,-1.1,·,-3.4,·,·,·
COC[C@@H](O)[C@H]1OCc2cccc(OC)c2[C@@H]1/C=C/c1ccccc1,·,-2.4,·,-2.5,·,·,·
Nc1ncnc2c1nc(Br)n2[C@@H]1O[C@@H]2COP(=O)(O)O[C@H]2[C@H]1O,-0.2,5.7,3.4,3.8,-5.8,·,·
COc1ccc(CN2C(C(=O)NCC(C)C)CSCCS2(=O)=O)cc1 (stereo not drawn),·,3.4,·,-1.3,·,·,·
Cn1c(=O)n(Cc2ccccc2)c(=O)c2c1nc1n2CCCN1Cc1ccccc1,-5.0,9.9,-3.3,4.2,12.8,·,·
CCOC(=O)COc1ccc(Br)cc1/C=C1\SC(N)=NC1=O,6.2,-12.9,52.8*,-11.3,-2.2,50.4*,-4.8
C=CCn1nnnc1SCC(=O)Nc1cccc(C(F)(F)F)c1,23.1,-1.0,69.7*,-0.9,-1.7,81.4*,-3.0
CCCCn1c(N)c(N(CCC(C)C)C(=O)c2ccc(N3CCCC3=O)cc2)c(=O)[nH]c1=O,-0.8,-1.1,42.7*,0.4,-2.7,18.2,3.2
CCC(C)c1ccc(S(=O)(=O)N2CCN(CC(O)COCC3CCCO3)CC2)cc1 (stereo not drawn),-9.1,3.0,54.8*,1.3,-0.2,-11.2,1.0
O=C1OC(c2ccc(Cl)cc2)=C/C1=C/c1cccnc1,13.2,-0.7,61.6*,0.3,-2.2,37.3*,4.3
Cn1c(SCC(=O)N2CCOCC2)nnc1-c1ccccc1,24.5,-8.0,53.7*,0.9,-7.9,-0.3,·
SMILES,A3G deaminase,GC-B act,APOBEC3A inh,GC-A act,FAS TE block,APOBEC3A confirm,UDG ctr A3A
O=C(c1ccc2c(c1)OCO2)N1CCC(Oc2cccnc2)CC1,·,2.6,·,5.6,·,·,·
C[C@H]1C2CC(OC(=O)Nc3cccc(C(F)(F)F)c3)C(C2)[C@H]2CCCCN21 (stereo partly drawn),·,-0.9,·,-4.3,·,·,·
COc1ccc(NC(=O)Cn2cnc3ccccc3c2=O)cc1OC,-12.5,-1.0,-3.4,2.1,-5.0,·,·
CC(=O)N1c2cc(S(=O)(=O)N3CCN(c4ccccc4F)CC3)c(Br)cc2CC1C (stereo not drawn),·,-3.4,·,-4.0,·,·,·
COCCN(CCOC)C(=O)c1sc2nc(-c3ccccc3)cn2c1C,0.6,-5.3,2.2,1.4,-9.8,·,·
COc1cccc(-c2cc(C(=O)Nc3nc4ccccc4s3)c3ccccc3n2)c1,-6.4,2.1,-4.4,4.1,26.7,·,·
COc1ccc(OCc2cc(C(=O)O)c(C)o2)cc1,7.6,·,53.0*,·,·,34.4*,·
C[N+]1(CC(=O)OCCCc2ccccc2)CCCC1,17.3,-1.0,54.9*,-0.7,-7.7,81.0*,-3.0
COc1ccc(C2C(C(=O)Nc3cc(Cl)ccc3F)CCC(=O)N2c2ccc(OC)cc2)cc1 (stereo not drawn),·,-4.4,·,-6.6,·,·,·
CN(C)N1C(N)=C(C#N)C(c2ccccc2)C2=C1CC(C)(C)CC2=O (stereo not drawn),-2.4,-0.7,1.4,5.1,-0.9,·,·
O=C(Nc1nc2c(s1)CCCC2)C1CCCN1C(=O)c1cccs1 (stereo not drawn),20.5,3.8,53.6*,-3.2,9.1,45.6*,-0.5
O=C(O)C1CCCN1C(=O)c1cccc(Cl)c1 (stereo not drawn),·,2.7,·,0.7,·,·,·
Cc1ccc(NC(=O)OC2CC3CC2[C@H]2CCCCN2C3)cc1 (stereo partly drawn),·,-1.5,·,-0.3,·,·,·
C=CCN=C1N[C@@H](c2cccc(C(F)(F)F)c2)C(C(=O)OC)=C(C)N1CC,6.8,-21.6,49.9*,-13.9,-9.5,71.2*,-2.0
Cc1nn(CCC(=O)O)c2nc(-c3cccnc3)cc(C(F)(F)F)c12,-4.2,4.6,-11.0,-0.3,-3.2,·,·
N#Cc1ccc(CN2CCN(C(=O)Cn3nc(C(N)=O)c4ccccc4c3=O)CC2)cc1,6.2,-0.9,57.7*,2.8,-5.3,25.5,·
COc1cccc(-c2ccc(-c3noc(-c4cccs4)n3)c(OC)n2)c1,25.1,1.9,68.0*,-1.4,14.3,72.1*,-2.5
CCOC(=O)N1CCN(C(=O)C[C@H]2C[C@@]3(C(=O)OC)C(=C[C@H](C4CCCC4)O[C@@H]3C)N(Cc3cccc4ccccc34)C2=O)CC1,·,1.8,·,-6.8,·,·,·
CCOc1ccc(/C=C2\NCCc3cc(OCC)c(OCC)cc32)cc1OCC,·,1.3,·,5.5,·,·,·
Cc1ccccc1N=C1NC(=O)/C(=C/c2cccn2-c2cccc(C(=O)O)c2)S1,5.8,-1.9,49.7*,-4.0,·,42.9*,-2.8
CCOC(=O)[C@H]1[C@H]2COc3ccc(C)cc3[C@@H]2N2C(=O)c3ccc(C)cc3NC(=O)[C@@]12C,-3.8,-2.4,-2.9,-0.9,13.7,·,·
C[n+]1ccccc1/C=C/c1ccc2ncccc2c1,18.0,-0.7,74.6*,5.8,-2.6,75.3*,-0.1
